# Hit rate of the full screen: of about 310,000 compounds, about 14,000 (4.5%) showed an effect of 50% or more. Effects have a minus sign here. This excerpt belongs to a sample that is enriched for strong results.
# Biological target: human ether-à-go-go-related gene (hERG) potassium channel (human, UniProt Q12809)
# Test: primary screen, population patch clamp on CHO cells stably expressing hERG; higher = less effect of the substance
# 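Further: peak tail current of the secondary pulse compared with the same well before compound.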
# Sequence of human ether-à-go-go-related gene (hERG) potassium channel (Q12809 whole entry, looked up): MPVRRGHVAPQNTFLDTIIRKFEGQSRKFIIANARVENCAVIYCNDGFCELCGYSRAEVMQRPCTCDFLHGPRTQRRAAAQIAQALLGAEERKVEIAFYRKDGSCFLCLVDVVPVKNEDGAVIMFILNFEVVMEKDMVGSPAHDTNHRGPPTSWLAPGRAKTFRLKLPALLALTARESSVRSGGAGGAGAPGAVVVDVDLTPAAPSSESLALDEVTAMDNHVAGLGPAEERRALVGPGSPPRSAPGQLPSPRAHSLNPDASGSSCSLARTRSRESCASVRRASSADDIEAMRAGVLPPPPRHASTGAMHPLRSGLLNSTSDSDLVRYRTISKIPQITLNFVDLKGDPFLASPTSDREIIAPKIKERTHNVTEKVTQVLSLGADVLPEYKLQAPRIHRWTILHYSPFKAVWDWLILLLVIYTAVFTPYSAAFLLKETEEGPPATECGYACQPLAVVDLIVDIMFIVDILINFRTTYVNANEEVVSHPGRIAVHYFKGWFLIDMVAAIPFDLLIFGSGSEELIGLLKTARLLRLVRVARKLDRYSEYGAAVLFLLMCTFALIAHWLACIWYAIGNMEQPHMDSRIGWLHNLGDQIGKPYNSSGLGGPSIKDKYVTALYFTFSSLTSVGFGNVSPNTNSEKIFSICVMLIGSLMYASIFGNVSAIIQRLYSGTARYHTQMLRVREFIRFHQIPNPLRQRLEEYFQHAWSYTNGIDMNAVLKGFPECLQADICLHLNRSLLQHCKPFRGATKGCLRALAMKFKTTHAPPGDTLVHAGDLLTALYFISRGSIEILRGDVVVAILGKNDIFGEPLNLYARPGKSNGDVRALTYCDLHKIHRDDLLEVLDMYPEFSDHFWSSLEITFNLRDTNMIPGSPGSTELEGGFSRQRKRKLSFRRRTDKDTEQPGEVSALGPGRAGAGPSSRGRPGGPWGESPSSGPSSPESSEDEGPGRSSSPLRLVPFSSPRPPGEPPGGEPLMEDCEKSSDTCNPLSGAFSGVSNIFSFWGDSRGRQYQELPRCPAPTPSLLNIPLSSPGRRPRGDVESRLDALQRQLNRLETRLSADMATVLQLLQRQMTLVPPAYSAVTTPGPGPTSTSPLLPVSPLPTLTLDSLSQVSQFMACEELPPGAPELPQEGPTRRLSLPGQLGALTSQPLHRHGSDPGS
row,Structure (SMILES),"hERG current change (%, negative = inhibition) at 10uM"
1,CCc1ccc(NC2=NCCCS2)cc1,-9.94%
2,COc1ccc(CCN=Cc2c(C)[nH]n(-c3ccc([N+](=O)[O-])cc3)c2=O)cc1OC,16.4%
3,O=C(CSc1nnc(-c2cccs2)o1)NCc1ccco1,-0.74%
4,CCOc1ccc(-n2c(C)cc(C(=O)NS(=O)(=O)c3ccc(C)cc3)c2C)cc1,-32.3%
5,COc1ccc(-c2cc3c(=O)n(CC(=O)NCCCN4CCN(Cc5ccccc5)CC4)ncn3n2)cc1,-54.8%
6,Cc1cc(C)cc(N(C(=O)CNC(=O)c2ccco2)C(C(=O)NC2CCCCC2)c2ccncc2)c1 (stereo not shown),-10%
7,O=C(O)Cc1cn(Cc2cccc(Cl)c2)c2ccccc12,12.6%
8,CCOC(=O)C1=C(O)CSC1=Nc1ccc(C)cc1,-4.86%
9,Cc1ccc(/C=C/c2nc3ccccc3s2)s1,3.83%
10,COc1ccc(C(=O)NCC(=O)N/N=C(C)\C=C\c2ccccc2)cc1OC,-19.3%
11,CC1CCN(C(=O)c2ccccc2NS(=O)(=O)c2ccccc2)CC1,8.52%
12,CCN1CCN(c2cc(N3CCc4ccccc4C3)c(F)cc2[N+](=O)[O-])CC1,-51.9%
13,COc1ccc(CN2C3CCCC2CC(NC(=O)c2cccc(F)c2)C3)cc1 (stereo not shown),-82%
14,CC(=O)N1CCN(c2ccccc2NC(=O)c2cccs2)CC1,-43.8%
15,CC(=O)Nc1ccc2nc(NC(=O)c3ccc([N+](=O)[O-])s3)sc2c1,8.75%
16,CCCCCC1CC(CC(=O)NC(=S)Nc2ccc([N+](=O)[O-])cc2)C(=O)O1 (stereo not shown),-0.0907%
17,CCOC(=O)C1CCN(C(=O)CNC(=O)c2nn(-c3ccc(OC)c(OC)c3)c(=O)c3ccccc23)CC1,-2.02%
18,CCCCn1cnc2sc3c(c2c1=N)CCCC3,-52.1%
19,Cc1nc2ccccn2c1C(=O)NNC(=O)Nc1cccc(C(F)(F)F)c1,-11%
20,Cn1c(CCNC(=O)c2cccs2)nnc1SCC(=O)Nc1nc(-c2ccccc2)cs1,-7.06%
21,CC1CC(C)CN(CCOc2ccc(Br)cc2)C1.O=C(O)C(=O)O (stereo not shown),-60.3%
22,CN1CCC(OC(=O)COc2ccc(C(C)(C)C)cc2)CC1.Cl,-28.7%

row,Structure (SMILES),"hERG current change (%, negative = inhibition) at 10uM"
1,COc1ccc(CN2CCC(=O)N([C@H](CO)Cc3ccccc3)CC2)cc1,-2.16%
2,Cc1cc(OCCOCCN2CCCC2)ccc1C(C)C,-53.9%
3,Cc1ccc2cc(CNC(C)(C)C)c(=O)[nH]c2c1,-19%
4,CCn1c(SCc2nc(-c3ccc(Cl)cc3)no2)nnc1-c1ccco1,-62%
5,COC(=O)COc1ccc2c(-c3cccc([N+](=O)[O-])c3)cc(=O)oc2c1,-31.8%
6,Cc1[nH]c2ccccc2c1C(=O)C(=O)N1CCC2(CC1)OCCO2,7.95%
7,O=[N+]([O-])c1ccc(N2CCN(S(=O)(=O)c3cnc[nH]3)CC2)cc1,-59.8%
8,COc1ccc(-c2cn3c(C)c(C(=O)N4CCN(c5ccccc5F)CC4)sc3n2)cc1,-29.8%
9,Cn1cc(CN2CCC(n3nccc3NC(=O)Cc3ccccc3)CC2)cn1,-41.8%
10,Cc1ccc(S(=O)(=O)N2CCC(C(=O)NCCC3=CCCCC3)CC2)cc1C,-11.6%
11,CC1CCN(CCCCOc2ccccc2F)CC1.O=C(O)C(=O)O,-13.3%
12,O=C(OCc1ccccc1F)c1cc([N+](=O)[O-])ccc1N1CCOCC1,-47.9%
13,Cc1ccc(-c2nc3c(c(=O)c4ccccc4n3C)c(=O)n2Cc2ccco2)cc1,2.18%
14,CCCOc1ccc(C(O)C(CN2CCOCC2)c2ccccc2)cc1.Cl (stereo not shown),1.07%
15,COC(=O)CSc1nnc(CNc2ccc(Cl)cc2)n1Cc1ccccc1,-54.7%
16,Cc1ccc(Cn2c(SCCN3CCOCC3)nc3c2c(=O)n(C)c(=O)n3C)cc1,-28%
17,CCOC(=O)Nc1ccc2c(c1)ncn2C1CCCCC1,-8.98%
18,CN(Cc1ccc(F)cc1Cl)S(=O)(=O)c1cccs1,-62%
19,Cc1ccc(C)c(OCc2cc(C(=O)N3CCN(C(=O)c4ccco4)CC3)no2)c1,-10.7%
20,COc1cccc2c1OCC(CN1CCN(Cc3ccccc3F)C(CCO)C1)=C2 (stereo not shown),-19.3%
21,O=C(NCc1cccnc1)c1cc2nc(-c3ccc4c(c3)OCO4)cc(C(F)(F)F)n2n1,3.07%
22,O=C(CCNC(=O)c1ccc([N+](=O)[O-])cc1)Nc1cccc(S(=O)(=O)N2CCOCC2)c1,-31.7%

row,Structure (SMILES),"hERG current change (%, negative = inhibition) at 10uM"
1,CCCOc1ccccc1C(=O)N1CCNC(=O)C1CC(=O)OC(C)C (stereo not shown),0.716%
2,CCCCc1ccc(N=N/C(C(=O)Nc2ccc(NC(C)=O)cc2OC)=C(/C)O)cc1,-50.2%
3,Cn1c(O)c(C=NCCN2CCN(C(=O)c3ccccc3)CC2)c(=O)n(C)c1=O,-16.6%
4,COCC(=O)Nc1nnc(Cc2ccc(OC)c(OC)c2)s1,-7.97%
5,COc1ccc(C)cc1NC(=O)CSc1nnc(-c2ccccn2)n1Cc1ccco1,-15.8%
6,CCOC(=O)CSc1nc(=O)n2ccccc2n1,13.2%
7,CCOC(=O)C1C2C=CC3(CN(Cc4ccccc4)C(=O)C13)O2 (stereo not shown),13.7%
8,CCCOC(=O)c1ccc(Cl)c(NC(=O)c2ccc(-c3ccccc3)cc2)c1,-5.63%
9,Cc1cccc2sc(NC(=O)c3ccc(OCC4CCCO4)cc3)nc12 (stereo not shown),9.85%
10,O=C(Nc1ccc(-c2ccccc2)cc1)c1ccc2c(c1)S(=O)(=O)c1ccccc1C2=O,7.7%
11,CSc1nc2sccc2c(=O)[nH]1,32.8%
12,O=C(CS(=O)(=O)c1ccccc1)Nc1nc(-c2ccc(F)cc2)cs1,16.6%
13,COc1ccc(CNC(=O)Cn2cc([N+](=O)[O-])cn2)cc1,16.1%
14,OCCC1CN(Cc2ccc(Oc3ncccn3)cc2)CCN1CCc1ccccc1 (stereo not shown),-55.2%
15,CCOC(=O)Cc1csc(NC(=O)CCCN2C(=O)c3ccccc3C2=O)n1,12.2%
16,COc1ccc(/C=C/CN2CCCC(C(=O)c3cc(F)ccc3F)C2)cc1 (stereo not shown),-76.4%
17,Cc1ccccc1C(=O)N1CCN(c2ccc(NC(=O)c3cccnc3)cc2)CC1,-23%
18,CC(=O)c1cccc(NC(=O)CN(C)S(=O)(=O)c2ccccc2)c1,-11.5%
19,Cc1ccc(C)c(SCC(=O)NNC(=O)c2ccccc2)c1,9.78%
20,CCC(CC)NC(=O)c1cc2c(C)nn(Cc3ccccc3Cl)c2s1,10.9%
21,CCOC(=O)C1CCCN(CC(=O)Nc2c(C(=O)OC)[nH]c3ccc(C)cc23)C1 (stereo not shown),-36.1%
22,Cn1c2ccccc2c(=O)c2c(=O)n(C3CCCCC3)c(-c3cccs3)nc21,-66.1%

row,Structure (SMILES),"hERG current change (%, negative = inhibition) at 10uM"
1,CCCn1c(N2CCN(C)CC2)nc2c1c(=O)[nH]c(=O)n2C,-13.5%
2,CCc1ccc(-c2cc(C(=O)O)c3ccccc3n2)s1,16.9%
3,CN1CCC(NC(=O)Cc2c(F)cccc2Cl)CC1,-1.52%
4,O=C(O)CNc1nc(Cl)ccc1[N+](=O)[O-],6.24%
5,CC1Cc2cc(S(=O)(=O)NCCc3ccccc3)ccc2N1C(=O)C1CC1 (stereo not shown),13.7%
6,COc1ccc(NC(=S)N2CCC(N(C)CCN3CCOCC3)CC2)cc1Cl,-26.8%
7,Fc1ccc(/C=C/c2nnc(-c3cccs3)o2)cc1,16.7%
8,CO/N=C/c1ccc(N2CCN(C(=O)c3ccc(Cl)cc3Cl)CC2)c([N+](=O)[O-])c1,-53.1%
9,CCOC(=O)C1=C(N)OC2=C(C(=O)CCC2)C1c1cccs1 (stereo not shown),1.13%
10,COc1cccc(NC(=O)[C@H](CC(C)C)NC(=O)[C@@H]2Cc3ccccc3CN2)c1,-16%
11,CCCOc1ccc(OCCN2CCCC(C)C2)cc1.O=C(O)C(=O)O (stereo not shown),-52.2%
12,O=c1[nH]c(=S)n(CCC2=CCCCC2)c(O)c1C=NCCCn1ccnc1,-69.3%
13,O=C(CN1CCCCCC1)Nc1ccccc1F.O=C(O)C(=O)O,9.38%
14,CN(CC(=O)NCc1ccncc1)S(=O)(=O)c1ccc(Br)cc1,-13.4%
15,CN1CCC(N(C)C(=O)/C=C/c2cn(-c3ccccc3)nc2-c2cccs2)CC1.Cl,-22.3%
16,O=C(NCc1ccco1)C(=O)c1cn(CC(=O)N2CCCCC2)c2ccccc12,19.3%
17,CN(C)CCn1c2c(c(SCC(=O)Nc3cccc4ccccc34)nc1=O)CCC2,-13.6%
18,COc1ccc(-c2cc(C)no2)cc1S(=O)(=O)NCC1CCN(Cc2cc(C)ccc2C)CC1,-72%
19,Cn1c(SCC(=O)N2CCCCCC2)nc2c([nH]c3ccccc32)c1=O,6.91%

# From article PMC4336329 (PLoS ONE, 2015)
